Assay results taken from PubChem BioAssay AID1159580 (chemical genetic matrix, 2015).
Several values for one entry are separate records, joined by “and”; a condition that tells them apart may be missing. Equal values may be shown once. The campaign covered roughly 5,500 compounds. About 2,000 (36%) were called active. Roughly 18% stayed inconclusive and do not appear here. Cut-off read from the data, not from the text of the source: active = normalized growth mostly below about 0.91 (no sharp cut-off); inconclusive = no clear call, values can overlap the other calls; inactive = mostly above about 0.92. The list shows a part of the results.

Assay: chemical genetic growth profiling, strain panel (AID 1159580);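 note: tested at 20 µM; growth read once vehicle control cultures reached saturation at 30 °C; 1 = growth at the plate median or of vehicle wells; lower values mean less growth of the strain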
Details: S. cerevisiae deletion strains, growth OD

Measured: normalized growth

CCc1ccc(CCOc2ccc(CC3SC(=O)NC3=O)cc2)nc1 (configuration not stated)
inactive: locus YAL013W, strain DEP1, active compounds read low 1.01 | locus YAL021C, strain ccr4, active compounds read low 1.03 | locus YAL026C, strain drs2, active compounds read low 1.01 | locus YAL030W, strain snc1, active compounds read low 0.999 | locus YBL061C, strain skt5, active compounds read low 1.01 | locus YBR009C, strain hhf1, active compounds read low 1 | locus YBR021W, strain FUR4, active compounds read low 1 | locus YBR023C, strain chs3, active compounds read low 1 | locus YBR171W, strain sec66, active compounds read low 1.02 | locus YBR229C, strain ROT2, active compounds read low 0.993 | locus YBR231C, strain swc5, active compounds read low 0.999 | locus YBR279W, strain paf1, active compounds read low 1 | locus YCL011C, strain gbp2, active compounds read low 1 | locus YCL016C, strain dcc1, active compounds read low 1 | locus YCL029C, strain bik1, active compounds read low 0.996 | locus YCL061C, strain MRC1, active compounds read low 1.01 | locus YCL069W, strain vba3, active compounds read low 1.01 | locus YCR088W, strain abp1, active compounds read low 1.01 | locus YDL005C, strain med2, active compounds read low 1 | locus YDL035C, strain GPR1, active compounds read low 0.983 | locus YDL040C, strain nat1, active compounds read low 0.99 | locus YDL074C, strain BRE1, active compounds read low 0.974 | locus YDL101C, strain DUN1, active compounds read low 1.01 | locus YDL134C, strain PPH21, active compounds read low 0.998 | locus YDL185W, strain tfp1, active compounds read low 1 | locus YDL192W, strain arf1, active compounds read low 0.996 | locus YDR001C, strain nth1, active compounds read low 1.01 | locus YDR069C, strain doa4, active compounds read low 1.03 | locus YDR101C, strain arx1, active compounds read low 0.995 | locus YDR137W, strain rgp1, active compounds read low 0.916 | locus YDR150W, strain NUM1, active compounds read low 1.01 | locus YDR159W, strain sac3, active compounds read low 1.01 | locus YDR162C, strain NBP2, active compounds read low 1.02 | locus YDR195W, strain ref2 0.995 | locus YDR297W, strain sur2, active compounds read low 1.02 | locus YDR318W, strain mcm21, active compounds read low 0.994 | locus YDR334W, strain swr1, active compounds read low 1.02 | locus YDR335W, strain msn5, active compounds read low 1.02 | locus YDR388W, active compounds read low 0.989 | locus YDR392W, strain spt3, active compounds read low 1 | locus YDR502C, strain sam2, active compounds read low 0.994 | locus YEL003W, strain gim4, active compounds read low 1.02 | locus YEL037C, strain rad23, active compounds read low 1.01 | locus YEL061C, strain CIN8 (second series), active compounds read low 1 | locus YEL061C, strain CIN8, active compounds read low 1.02 | locus YER015W, strain faa2, active compounds read low 1.01 | locus YER016W, strain bim1, active compounds read low 1.01 | locus YER110C, active compounds read low 0.997 | locus YER111C, strain swi4, active compounds read low 1 | locus YER155C, strain BEM2 (second series), active compounds read low 1.05 | locus YER155C, strain BEM2, active compounds read low 0.995 | locus YER167W, strain BCK2, active compounds read low 1 | locus YFR010W, strain ubp6, active compounds read low 1.02 | locus YGL078C, strain dbp3, active compounds read low 0.988 | locus YGL086W, strain mad1, active compounds read low 0.996 | locus YGL167C, strain pmr1, active compounds read low 1 | locus YGL173C, strain kem1, active compounds read low 1.02 | locus YGL227W, strain vid30, active compounds read low 0.995 | locus YGL240W, strain doc1, active compounds read low 1.02 | locus YGL248W, strain PDE1, active compounds read low 0.999 | locus YGL253W, strain hxk2, active compounds read low 0.993 | locus YGR078C, strain PAC10, active compounds read low 1.06 | locus YGR135W, strain pre9, active compounds read low 0.993 | locus YGR229C, strain SMI1, active compounds read low 1.01 | locus YGR252W, strain gcn5, active compounds read low 0.946 | locus YHR013C, strain ard1, active compounds read low 1.03 | locus YHR027C, strain rpn1, active compounds read low 1.02 | locus YHR030C, strain SLT2, active compounds read low 1 and 0.969 | locus YHR079C, strain IRE1 (second series), active compounds read low 0.993 | locus YHR079C, strain IRE1, active compounds read low 0.959 | locus YHR094C, strain hxt1, active compounds read low 0.988 | locus YHR129C, strain ARP1, active compounds read low 0.999 | locus YHR142W, strain chs7, active compounds read low 1.01 | locus YHR200W, strain rpn10, active compounds read low 0.995 | locus YIL066C, strain RNR3, active compounds read low 1.01 | locus YIL073C, strain SPO22, active compounds read low 1.05 | locus YIL125W, strain kgd1, active compounds read low 0.988 | locus YIR030C, strain dcg1, active compounds read low 0.994 | locus YJL092W, strain hpr5, active compounds read low 1 | locus YJL095W, strain BCK1 (second series), active compounds read low 0.998 | locus YJL095W, strain BCK1, active compounds read low 0.979 and 1.01 | locus YJL115W, strain asf1, active compounds read low 1 | locus YJL129C, strain trk1, active compounds read low 1.02 | locus YJL134W, strain LCB3, active compounds read low 1 | locus YJL154C, strain vps35, active compounds read low 1.02 | locus YJL164C, strain tpk1, active compounds read low 0.991 | locus YJL166W, strain qcr8, active compounds read low 1.02 | locus YJL168C, strain set2, active compounds read low 0.99 | locus YJL187C, strain SWE1 (second series), active compounds read low 1.01 | locus YJL187C, strain SWE1, active compounds read low 1.01 | locus YJR043C, strain POL32, active compounds read low 0.991 | locus YJR066W, strain TOR1, active compounds read low 0.942
